Pf growth 96h = P. falciparum growth inhibition at 96 hours | AID 504834 | P. falciparum luciferase reporter growth, 96 h | Potency, µM (series often up to 28.7 µM), for the others: at the highest dose activity change, negative = inhibition, most hits filed as inhibitors | 6.9% of 320,000 active; also: potency is read from the fitted curve at half-maximal effect; % is scaled to controls: 0 for no effect and ±100 for the full control effect
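Compounds incubated with erythrocytes infected by luciferase-expressing P. falciparum (2% hematocrit, 0.05% parasitemia final) for 96 hours, 37 C in 5% CO2. Growth inhibition scored as decreased luciferase luminescence.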
LmPK inhibitor = LmPK (Leishmania mexicana) enzyme inhibition | Q27686 | purified LmPK, Kinase-Glo ATP luminescence, 1 h | Potency, µM (top dose mostly 57.5 µM), for inactives: top-dose activity change, negative = inhibition, usual class: inhibitors | 0.37% of 290,000 active | AID 1721; also: potency is read from the fitted curve at half-maximal effect; % is scaled to controls: 0 for no effect and ±100 for the full control effect
Target sequence (Q27686 whole entry, looked up): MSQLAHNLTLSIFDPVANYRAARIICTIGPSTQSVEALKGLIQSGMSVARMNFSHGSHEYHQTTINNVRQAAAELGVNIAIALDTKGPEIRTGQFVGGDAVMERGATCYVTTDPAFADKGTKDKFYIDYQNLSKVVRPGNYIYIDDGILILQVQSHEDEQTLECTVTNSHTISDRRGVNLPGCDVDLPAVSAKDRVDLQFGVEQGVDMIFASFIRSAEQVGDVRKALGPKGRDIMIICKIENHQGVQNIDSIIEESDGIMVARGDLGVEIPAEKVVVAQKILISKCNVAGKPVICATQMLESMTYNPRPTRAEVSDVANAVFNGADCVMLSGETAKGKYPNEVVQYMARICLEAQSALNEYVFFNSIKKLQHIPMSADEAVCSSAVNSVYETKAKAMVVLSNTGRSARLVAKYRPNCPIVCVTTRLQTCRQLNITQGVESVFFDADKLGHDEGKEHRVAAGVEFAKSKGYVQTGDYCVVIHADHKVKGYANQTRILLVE
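In 50 mM imidazole pH 7.2 with 7 mM MgCl2, LmPK (0.1 nM) turned over PEP (0.5 mM) and ADP (0.1 mM) for 1 h at room temperature. Luciferase read-out of ATP.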
Shiga inhibitor = inhibitors of Shiga toxin in Vero cells; Vero cells, Shiga toxin protein synthesis inhibition reporter; inhibition, % at 38.7 µM; 9.2% of 290,000 active; AID 2315; in the data active = inhibition mostly above about 28%, no sharp cut-off; inactive = mostly below about 43%; also: 0% is about no effect
CHX counter = counter-screen for Shiga toxin inhibitors: cycloheximide protein synthesis inhibition | cell reporter, cycloheximide protein synthesis inhibition counterscreen | max response, % | 12% of 300,000 active | AID 2314; in the data active = max response mostly above about 13%, no sharp cut-off; inactive = mostly below about 14%; also: read at 38.3 µM for the half of the compounds with a filed dose; 0% is about no effect
Pf growth 48h = inhibits P. falciparum growth in the first generation, 48 h | P. falciparum luciferase growth in erythrocytes, 48 h | Potency, µM (highest dose often 28.7 µM), inactives show at the highest dose activity change, negative = inhibition, actives largely listed as inhibitors | 5.9% of 310,000 active | AID 504832; also: potency is read from the fitted curve at half-maximal effect; % is scaled to controls: 0 for no effect and ±100 for the full control effect
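Growth was read as firefly luciferase luminescence after a 48 h, 37 C, 5% CO2 exposure of compounds to reporter-bearing P. falciparum cultures (0.1% parasitemia, 2% hematocrit final) in Albumax-supplemented RPMI 1640.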
Starred values were filed as active, the others as inactive; i = inactive; ? = inconclusive; nt = not tested or not shown; + = active, no number; [ ] = another dose, or the depositor's remark. This is a sample that favours compounds with a hit; in the whole collection about 22% have one here. Unless noted, calls follow the shape of the dose curve; as a rule, active = well fitted inhibition curve with a large enough effect; inconclusive = small, poorly fitted or top-dose-only effect, or another doubt; inactive = no such curve, though single readings can be large or run the other way.

SMILES	Pf growth 96h	LmPK inhibitor	Shiga inhibitor	CHX counter	Pf growth 48h
O=C(Nc1cccc(S(=O)(=O)Nc2ccc(Cl)cc2)c1)c1ccc[n+]([O-])c1	-5%	-2%	18	-4	-23%
O=C(NCCc1ccccc1)c1n[nH]c(=O)c2ccccc12	-27%	7%	26	27*	26%
C=CCc1cccc(/C=N/NC(=O)CN2CCN(Cc3ccccc3)CC2)c1O	nt	nt	-6	-6	nt
CC(=O)N=c1sc2cc(C)ccc2n1C	9.3µM*	5%	147*	29*	82%
Cc1ccc(-n2nc3c(=O)n(CCCC(=O)NC4CCC(C)CC4)nc(C)c3c2C)cc1 (configuration not stated)	25%	1%	-8	12	?
COc1ccc(CCNC(=S)NC(=O)c2cc(OC)c(OC)c(OC)c2)cc1OC	?	-3%	-2	-2	?
COc1ccc(Oc2cc(Cl)nc(N)n2)cc1	-12%	1%	12	12	19%
O=C(CSCc1ccccc1)Nc1cc([N+](=O)[O-])ccc1F	5.2µM*	3%	-7	1	-16%
Cc1ccc(-n2ccnc2SCC(=O)N(CC(C)C)C2CCS(=O)(=O)C2)c(C)c1 (configuration not stated)	4.1µM*	4%	-17	0	?
COc1ccc(NC(=O)c2cc(CC(C)C)on2)cc1OC	?	-1%	+	42*	99%
Cc1ccc(C)c(OCC(O)CN2CCC(Cc3ccccc3)CC2)c1 (configuration not stated)	?	4%	-2	-4	7.4µM*
COc1ccc(C(=O)c2cnc(/N=C/N(C)C)s2)cc1	0%	5%	+	42*	96%
O=C(NCCCN1CCCC1)c1ccc(CS(=O)(=O)c2ccc(Br)cc2)o1	?	11%	24	0	nt
CCOc1ccc(NC(=O)c2ccc3snnc3c2)cc1	-15%	-2%	43*	26	58%
COc1ccc(/C=C/C2=CCN(C)CC2)cc1	205%	0%	63*	46*	27%
Cc1nc(NC(=O)/C=C/c2ccccc2)sc1C(=O)N1CCCCC1	?	1%	25	9	-9%
CCOC(=O)Cc1cnc(NC(=O)c2ccccc2)s1	nt	-15%	91*	53*	49%
CCCCCC(=O)Nc1ccc(S(=O)(=O)NC2=NCCCCC2)cc1	-24%	nt	nt	nt	?
CCC(C)Sc1ccc([C@H]2N[C@@](Cc3ccccc3)(C(=O)OC)[C@H]3C(=O)N(C)C(=O)[C@@H]23)cc1 (some centres not stated)	?	nt	nt	nt	1µM*
COc1cc(CNn2c(C)n[nH]c2=S)cc(Cl)c1OCC(=O)NC(C)(C)C	?	-3%	21	11*	?
Cc1ccc2nc(CCCc3nc4ccc(C)cc4[nH]3)[nH]c2c1	-19%	0%	2	-1	?
O=C(COC(=O)c1ccccc1F)NC1CCCC1	32%	3%	36*	37*	21%
COc1ccc(Nc2nc(NCCO)nc(OC)n2)cc1	i	-1%	9	2	nt
COc1ccc(C(=O)CSc2nnc(-c3cccnc3)n2Cc2ccco2)cc1	0%	3%	-5	-1	0%
Cc1n[nH]c(C)c1CCNC(=O)C1CCC(=O)N(CCc2cccc(F)c2)C1 (configuration not stated)	?	-8%	-2	-2	24%
SMILES	Pf growth 96h	LmPK inhibitor	Shiga inhibitor	CHX counter	Pf growth 48h
Cc1c(OCC(=O)NC2CC(C)(C)NC(C)(C)C2)ccc2c3c(c(=O)oc12)CCC3	?	-3%	13	2	?
Cc1ccnc(NC(=O)/C=C/c2ccccc2[N+](=O)[O-])c1	-27%	-27%	73*	34*	39%
Cc1ccc(NC(=O)CCCCCN2C(=O)[C@@H]3Cc4ccccc4CN3C2=O)cc1	?	1%	19	5	-11%
COc1ccccc1N1CCN(C(=O)c2cc(-c3ccc4c(c3)OCO4)on2)CC1	?	2%	7	10	-7%
Cc1ccc(C)c(OCc2cc(C(=O)N3CCN(C(=O)c4ccco4)CC3)no2)c1	0%	-6%	78*	42*	-3%
Cc1cc(-c2nc(-c3ccc(C(C)(C)C)cc3)no2)no1	119%	-5%	53*	39*	405%
CC(C)(C)C(=O)Nc1ccc(C(=O)COC(=O)C2=COCCO2)cc1	23%	nt	nt	nt	-16%
CCC1Cc2c(nc(N)c3c(N)nc(N4CCOCC4)c(C#N)c23)O1 (configuration not stated)	?	3%	2	3	-27%
Cc1noc(C)c1CSCC(=O)Oc1ccc(N(C)S(=O)(=O)c2ccc(Cl)cc2)cc1	23%	nt	nt	nt	-4%
O=c1[nH]c2cc3ccccc3cc2nc1C(F)(F)F	-10%	-4%	-8	5	2%
CC1Cc2ccccc2N1C(=O)CSc1nnc2c(n1)[nH]c1ccc(F)cc12 (configuration not stated)	-90%	-2%	0	5	1.5µM*
COc1ccc(S(=O)(=O)NCC2CC3C=CC2C3)cc1OC (configuration not stated)	80%	0%	-6	-2	0%
COc1cccc(/C=N/NC(=O)CCn2nnc3ccccc32)c1	17%	-11%	8	13	27%
Cc1ccc(-n2c(-c3cccs3)nc3nc4ccccc4nc32)cc1	2.9µM*	2%	-8	-2	1%
Cc1ccc(C)c(NC(=O)c2cc(S(=O)(=O)N3CCOCC3)cn2C)c1	0%	0%	-7	1	-13%
CC(C(=O)NC(=O)NC1CCCCC1)N1CCN(c2ccc(O)cc2)CC1 (configuration not stated)	17µM*	nt	nt	nt	?
CC(C)=CC(=O)Nc1ccc(Cl)cc1	?	-19%	55*	54*	97%
O=C(CN1C(=O)NC2(CCCC2)C1=O)Nc1cccc(-c2nnc3n2CCCCC3)c1	7.4µM*	-7%	-4	-3	-6%
O=C(CN(C1CCCCC1)C1CCCCC1)N1CCc2ccccc2C1	13µM*	-9%	3	1	nt
Fc1ccc(CNc2ncnc3c2cnn3-c2ccccc2)cc1	20%	9%	22	17	-5%
COc1ccc(C(=S)N2CCN(c3ccccc3C)CC2)cc1	8.3µM*	5%	14	-1	?
CCn1c2ccccc2c2cc(CN3CCN(Cc4cc(OC)ccc4O)CC3)ccc21	53%	-7%	25	8	1.2µM*
COc1ccc(NC(=O)N2CCCC2C(=O)Nc2ccccc2F)cc1 (configuration not stated)	2.6µM*	-5%	2	-3	17%
CCN(CC)CCOc1ccc(/C(=C(\Cl)c2ccccc2)c2ccccc2)cc1	2.3µM*	nt	nt	nt	2.1µM*
COc1ccc(N/N=C/c2c(O)n(-c3cccc(C)c3)c(=O)[nH]c2=O)cc1	11%	4%	48	18*	19%
Cc1cccc(C)c1NC(=O)CNC(=O)c1ccncc1	24%	-9%	-4	1	2%
CC1(C)OCC(COC(=O)Nc2cccnc2)([N+](=O)[O-])CO1	0%	0%	-6	-2	-6%
